Only some compounds are listed: those with a hit (about 1.9% of all), similar ones and a draw of the others.
MsrA inh – bovine MsrA inhibition; purified bovine MsrA, absorbance read-out; inhibition, % at 15.5 µM; hit rate 0.75% among 360,000;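 further: 0% = vehicle wells with enzyme and 100% = reference inhibitor wells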
bovine MsrA act – bovine methionine sulfoxide reductase A activation; activation, % at 10.6 µM; hit rate 0.3% among 360,000; purified bovine MsrA, absorbance read-out; AID 602163; in the data active means activation above about 7.5%;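 further: 0% = vehicle and 100% = reference activator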
MOR-DOR ag – agonists of human mu-delta opioid receptor heterodimerization | cells, OPRM1-OPRD1 heterodimerization, luminescence | activation, % at 9.3 µM | hit rate 0.3% among 340,000 | AID 504326; in the data active means activation above about 18%;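 further: 0% = vehicle-treated cells and 100% = reference agonist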
Target sequence (P35372 whole entry, looked up): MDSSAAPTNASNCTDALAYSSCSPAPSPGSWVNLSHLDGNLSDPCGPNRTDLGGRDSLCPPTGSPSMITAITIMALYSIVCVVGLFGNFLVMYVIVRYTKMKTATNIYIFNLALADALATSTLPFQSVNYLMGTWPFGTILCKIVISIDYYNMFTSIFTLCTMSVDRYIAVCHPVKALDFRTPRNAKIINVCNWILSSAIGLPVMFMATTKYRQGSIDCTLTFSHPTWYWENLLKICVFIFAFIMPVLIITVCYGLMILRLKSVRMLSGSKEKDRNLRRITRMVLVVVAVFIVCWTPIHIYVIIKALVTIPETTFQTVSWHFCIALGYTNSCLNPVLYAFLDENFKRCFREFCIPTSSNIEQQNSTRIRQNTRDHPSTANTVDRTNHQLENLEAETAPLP
Target sequence (P41143 whole entry, looked up): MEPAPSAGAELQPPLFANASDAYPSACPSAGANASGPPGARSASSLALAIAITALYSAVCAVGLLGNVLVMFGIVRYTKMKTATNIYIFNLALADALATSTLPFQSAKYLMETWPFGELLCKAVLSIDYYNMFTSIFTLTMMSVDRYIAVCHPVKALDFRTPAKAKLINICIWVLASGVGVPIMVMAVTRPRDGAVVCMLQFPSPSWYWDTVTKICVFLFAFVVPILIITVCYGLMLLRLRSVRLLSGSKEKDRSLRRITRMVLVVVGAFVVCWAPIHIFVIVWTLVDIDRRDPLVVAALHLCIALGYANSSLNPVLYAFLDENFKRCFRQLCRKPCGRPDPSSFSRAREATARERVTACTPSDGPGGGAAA
HTR5A inv ag – HTR5A inverse agonism, opioid heterodimer counter-screen; AID 504634; hit rate 0.083% among 340,000; P47898; inhibition, % at 9.3 µM; HTR5A cell line, luminescence; in the data active means inhibition mostly above about 23%, no sharp cut-off; inactive means mostly below about 18%;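 further: 0% = cells with DMSO and 100% = no-cell wells with DMSO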
HTR5A ag ctr – HTR5A agonism, opioid heterodimer counter-screen. hit rate 0.61% among 340,000. AID 504692. activation, % at 9.3 µM. HTR5A agonist assay, luminescence, cell-based. P47898; in the data active means activation mostly above about 9.5%, no sharp cut-off; inactive means mostly below about 7.6%;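 further: 0% = cells with vehicle only and 100% = reference agonist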
OPRM1-OPRD1 inv – inverse agonist of human OPRM1-OPRD1 heterodimerization. cell-based MOR-DOR heterodimer luminescence, inverse agonism. inhibition, % at 9.3 µM. hit rate 0.21% among 340,000. AID 504357; in the data active means inhibition above about 22%, passing the limit was not always enough;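 further: 0% = cells with DMSO and 100% = wells without cells with DMSO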
MsrA inh confirm – confirmation of bovine MsrA inhibitors; shares compounds with MsrA inh; purified bovine MsrA, absorbance read-out; inhibition, % at 15.5 µM; hit rate 41% among 2,300; AID 651822;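 further: coupled to thioredoxin reductase with NADPH and selenocystamine and DMSO as substrate; 0% = vehicle only and 100% = full effect of reference inhibitor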
Active calls of the source: *; . = no result given. Unless noted, no stated cut-off is given here; in the data, active means inhibition above about 4.5%; inactive means the rest.

SMILES	MsrA inh	bovine MsrA act	MOR-DOR ag	HTR5A inv ag	HTR5A ag ctr	OPRM1-OPRD1 inv	MsrA inh confirm
COc1ccc(NC(=O)/C=C/c2ccc(OC)c(OC)c2)cn1	6.8*	-6	-1	41	2	3	5
O=C(NCCN1C(=O)S/C(=C\c2ccc(OC(F)F)cc2)C1=O)c1cnccn1	5.1*	-7	-2	9	-4	12	2
Cc1cc(=O)[nH]c(N/N=C/c2ccc(Br)s2)n1	5.5*	-5	-1	-4	2	5	4
O=S1(=O)N=C(N/N=C/C=C/c2ccccc2)c2ccccc21	6.8*	-8	-3	18	0	15	6.2*
c1ccc2nc(-c3nc4ccccc4[nH]3)ccc2c1	5.0*	-4	1	-15	2	-4	4.7*
CN(CC(=O)Nc1ccc(F)c(F)c1F)C(=O)c1ccc2c(c1)NC(=O)CS2	-1	-12	1	-26	11	-4	.
CCCN1CCCCC(NC(=O)c2ccc(C)cc2C)C1=O (stereo not given)	1	.	.	.	.	.	.
O=C(CN1C(=O)S/C(=C\c2ccccc2)C1=O)Nc1cc([N+](=O)[O-])ccc1O	4.8*	-4	-4	-4	1	20	4.6*
COCCCNC(=O)c1nnn2c1nc(N)c1cc(Cl)ccc12	1	.	.	.	.	.	.
COc1cccc(C(=O)Nc2ccc3c(c2)OC[C@H](C)N(C(=O)C2CCCC2)C[C@@H](C)[C@@H](OC)CN(C)C3=O)c1	0	.	.	.	.	.	.
Nc1ccn([C@@H]2O[C@H](C(=O)N[C@H](Cc3ccccc3)C(=O)N3CCN(CCO)CC3)[C@@H](O)[C@H]2O)c(=O)n1	1	.	.	.	.	.	.
CCOC(=O)C1=C(C)NC2=C(C(=O)CCC2)C1c1cn(Cc2ccc(Cl)cc2Cl)nc1-c1ccccc1 (stereo not given)	4.7*	1	1	-3	5	-3	3
Cc1ccccc1C(=O)c1c[nH]c(C(=O)NCc2ccco2)c1	0	-2	-1	5	-2	5	.
Cc1ccc(/C=C2\SC(=S)N(c3c(C)n(C)n(-c4ccccc4)c3=O)C2=O)cc1	3	-3	1	-12	4	-9	.
CN(C)c1ccc(/C=N/NC(=O)CCCO)cc1	5.9*	-7	.	.	.	.	4
NC(=O)c1cc(Cc2ccccc2)sc1NC(=O)c1ccco1	2	-4	1	-10	3	-5	.
S=c1[nH]nc(-c2ccccc2)n1/N=C/C=C/c1ccco1	5.7*	2	0	5	-5	2	6.2*
Cc1ccn2c(C(=O)N/N=C\c3cccs3)c(C)nc2c1	7.4*	-4	-2	-19	3	8	5.8*
O=C1CC(O)C(Cc2ccccc2)N1 (stereo not given)	0	.	.	.	.	.	.
COc1ccc(-c2cc(C(=O)N/N=C/c3ccc4c(c3)OCO4)c3ccccc3n2)c(OC)c1	5.8*	-3	0	12	-2	-3	4
O=C(N/N=C/c1ccc2c(c1)OCO2)c1ccc2c(c1)OCO2	4.7*	-5	-1	10	7	5	4
COc1ccc(N2CC(NS(=O)(=O)c3ccc4ccccc4c3)CC2=O)cc1OC (stereo not given)	0	-2	-2	1	1	11	.
CCCN(CCC)Cc1c(C(=O)N/N=C/C(C)=C\c2ccco2)nnn1-c1nonc1N	2	0	8	-15	6	-40	.
COCc1nnc(NC(=O)c2cc3ccccc3o2)s1	5.1*	-3	-2	3	5	12	2
COc1ccc(/C=C/C(=O)N2CCNC(=O)C2)c(OC)c1	4.8*	-9	-3	3	-1	15	3
SMILES	MsrA inh	bovine MsrA act	MOR-DOR ag	HTR5A inv ag	HTR5A ag ctr	OPRM1-OPRD1 inv	MsrA inh confirm
COc1ccccc1-c1ccc2c(c1)[C@@H]1C[C@H]3[C@@H](CN1CC2)[C@H](C)ON3C	3	.	.	.	.	.	.
CC(=O)c1cccc(Nc2cc(C)nc3c(C)cc(C)cc23)c1	5.9*	-6	-1	-22	-2	4	2
COc1ccc(/C=C2\SC(N)=NC2=O)cc1Br	4.7*	-6	-1	12	-3	5	4
COC(=O)c1cc2c(c3c4cc(OC)ccc4n(S(=O)(=O)c4cccc(C)c4)c13)C(=O)N(Cc1ccccc1OC)C2	1	.	.	.	.	.	.
O=C(O)c1cccc(N2C(=O)C3CC=CCC3C2=O)c1 (stereo not given)	0	-6	-4	10	1	18	.
Cc1[nH]c(C(=O)N/N=C/c2ccc(C(=O)O)cc2)c(C)c1C(=O)N/N=C/c1ccc(C(=O)O)cc1	9.9*	-16	-2	-19	6	11	9.4*
CN1OC[C@@H]2CN(C(=O)C3CCCCC3)[C@H](c3ccc(N4CCCCC4)cc3)C[C@@H]21	0	.	.	.	.	.	.
CCOC(=O)c1ccccc1NC(=O)CN(c1ccccc1)S(=O)(=O)N(C)C	5.6*	-2	0	-3	0	-3	4
COC(=O)COc1ccc(S(=O)(=O)N2CCCCCC2)cc1	0	-3	-3	-24	1	13	.
Cc1c(C(=O)N(C)C)sc2nc(-c3ccccn3)[nH]c(=O)c12	5.8*	-6	-3	-9	3	16	3
Cn1c(-c2ccc(F)cc2)cnc1NCc1ccc(F)cc1F	0	-6	-4	-10	3	21	.
O=C(O)[C@H]1CCCC[C@H]1C(=O)NCCc1ccccc1	-1	-4	-1	-11	2	8	.
O=C1NC(=S)N/C1=C/c1cccn1-c1ccc([N+](=O)[O-])cc1	5.1*	-10	-1	5	-2	8	1
CCOc1cc(/C=N/NC(=O)C(=O)NCc2cccnc2)ccc1O	5.7*	-8	-1	-4	1	8	4
C[C@H](O)[C@@H]1CN2CCc3c([nH]c4ccccc34)[C@@H]2C[C@@H]1N(C)CC1CCCCC1	-1	.	.	.	.	.	.
Cc1ccc(C(=O)N/N=C/c2ccc([N+](=O)[O-])s2)cc1	3	-2	16	5	-2	-79	.
CCOC(=O)N1CCN(/C=C(\C#N)c2nc3ccccc3s2)CC1	7.0*	-15	-2	13	0	12	5.2*
O=C(N/N=C/c1ccc[nH]1)c1ccccc1O	4	-5	-5	7	-1	26	.
Cc1ncsc1C(=O)Nc1nc2c(s1)CC(C)CC2 (stereo not given)	6.3*	-11	1	4	-3	-5	1
COc1cccc(S(=O)(=O)N(C)C[C@@H]2Oc3ncc(Br)cc3C(=O)N([C@H](C)CO)C[C@@H]2C)c1	0	.	.	.	.	.	.
O=C1NC(=O)C2(CCOc3ccc(F)cc32)N1 (stereo not given)	0	.	.	.	.	.	.
CCCCCCCCN1C(=O)[C@@H](CC(=O)N2CCC(c3ccccc3)CC2)C[C@@]2(C(=O)OC)C1=C[C@H](C1CCCC1)O[C@@H]2C	0	.	.	.	.	.	.
CN(C)c1ccc(C=Nc2ccc(N(C)C)cc2)cc1	7.2*	1	1	4	-4	-2	4.8*

From PubChem BioAssay
